# High-throughput results: PubChem BioAssay, several laboratories
# This is a sample that favours compounds with a hit; in the whole collection about 3.7% have one here.
# TIM10 inh = TIM10 yeast growth inhibition; S. cerevisiae TIM10 strain growth, BacTiter-Glo luminescence, 24 h; inhibition, % at 10 µM; hit rate 1.4% among 330,000;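 active = inhibition of 40% or more at the single tested concentration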;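 note: wild-type TIM10 isogenic control strain grown at permissive 25 °C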
# PfHsp90 yeast 2 = reduces growth (ATP signal) of yeast expressing P. falciparum Hsp90; S. cerevisiae expressing PfHsp90, BacTiter-Glo ATP, 48 h; yeast lacking PDR1 and PDR3 efflux regulators; inhibition, % at 9.4 µM; hit rate 0.32% among 310,000; AID 504621;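 active = every replicate shows inhibition above about 80%, whatever the replicate mean, limit read from the data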;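 note: 0% = DMSO neutral controls and 100% = 20 µM radicicol positive controls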
# tim10-1 inh = inhibits growth of tim10-1 mutant yeast; inhibition, % at 20 µM; AID 463190; hit rate 2.2% among 330,000; S. cerevisiae tim10-1 ts strain growth, BacTiter-Glo, 24 h;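 active = inhibition of at least 40%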;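 note: mutant grown at 25 °C; 0% = DMSO wells with yeast and 100% = wells holding no yeast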
# V-ATPase pH = alters yeast V-ATPase proton transport; S. cerevisiae, pHLuorin cytosolic pH fluorescence; hit rate 0.37% among 350,000; AID 504577; response, % at 10 µM; in the data active = response mostly above about 7.3%, no sharp cut-off; inactive = mostly below about 5.4%; note: actives read high
# tim23-1 inh = tim23-1 yeast growth inhibition | S. cerevisiae tim23-1 growth, BacTiter-Glo luminescence, 24 h | inhibition, % at 20 µM | hit rate 1.3% among 330,000;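 active = growth inhibition of the mutant yeast at or above 50%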;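 note: temperature-sensitive mutant grown at 25 °C; plate controls were DMSO-treated mutant yeast for no effect and medium wells lacking yeast for full effect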
# tim10-1 conf = tim10-1 yeast growth inhibition, confirmed; shares compounds with tim10-1 inh; inhibition, % at 20 µM; hit rate 56% among 7,400; S. cerevisiae tim10-1 ts strain growth, BacTiter-Glo, 24 h;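 active = inhibition of yeast growth at or above a set limit in either of two repeat tests at 20 µM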;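 note: tim10-1 mutant grown at permissive 25 °C to find synthetic lethal compounds; 0% = DMSO yeast wells and 100% = medium wells without yeast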
# * = called active by the depositor; nt = not tested or not shown.
SMILES,TIM10 inh,PfHsp90 yeast 2,tim10-1 inh,V-ATPase pH,tim23-1 inh,tim10-1 conf
CCOC(=O)c1cc(CC)sc1NC(=O)c1ccc2c(c1)OCCO2,32,5,41*,-1,16,9
CSc1ccccc1NC(=O)CSc1nnc(CNC(=O)c2ccccc2F)n1C,1,-9,6,2,3,nt
S=C(NCCC(c1ccccc1)c1ccccc1)Nc1cccc(Cl)c1,33,-20,40*,1,32,17
CC(=O)SC1CC(=O)N(c2ccc(C(C)(C)C)cc2)C1=O (stereo unspecified),36,-1,55*,3,43,53*
Cn1cccc1C(=O)OCC(=O)NC(=O)c1ccc(Cl)cc1,-11,1,11,2,12,nt
COc1ccc(NC(=O)COC(=O)/C=C/c2ccccc2[N+](=O)[O-])cc1,5,-8,-13,-2,-12,nt
Cc1ccc(-c2cc(=O)[nH][nH]2)c(C)c1,30,18,44*,1,25,24
O=[N+]([O-])/C(C(Cl)=C(Cl)Cl)=C(/Sc1ccccc1)N1CCCCC1,26,-1,41*,0,42,45*
COc1ccc(N2CCN(S(=O)(=O)c3ccc(OC)c(C(=O)N4CCCC4)c3)CC2)cc1,11,14,4,4,1,nt
O=C(NCC(c1cccs1)N1CCOCC1)c1cc([N+](=O)[O-])cc([N+](=O)[O-])c1 (stereo unspecified),-3,20,42*,-5,19,13
O=S(=O)(Nc1cc(Cl)ccn1)c1ccc(Cl)cc1,3,-11,42*,-4,36,23
CCOc1ccc(-n2ccnc(SCC(=O)NCc3cccc(OC)c3)c2=O)cc1,10,nt,43*,6,20,11
Cc1c(N2C(=O)/C(=C/c3ccccc3)SC2=S)c(=O)n(-c2ccccc2)n1C,7,-9,28,1,10,nt
O=C(NCC(O)c1ccccc1)c1cccs1 (stereo unspecified),-9,23,8,4,9,nt
CCc1ccc2nc3nc(C)cc(C)c3c(N)c2c1,36,-3,47*,-5,8,41*
Cn1nnnc1SCC(=O)Nc1ncc(C(F)(F)F)cc1Cl,-5,nt,-4,-1,-6,nt
CCNC(=S)Nc1ccc(OCc2nc3ccccc3s2)cc1,22,5,17,2,30,nt
O=C(O)Cc1sc(Nc2ccccc2)nc1-c1ccc(Cl)cc1,13,-2,40*,-2,25,23
O=C(C1CCCC1)N1CCC(CO)(Cc2ccccc2Cl)CC1,29,12,6,-1,11,nt
O=C1N=C(N2C=CC(=C3C=CNC=C3)C=C2)/C(=C/N=NC(=O)c2ccccc2O)S1,5,-3,2,-6,12,nt
CCC1CCCCN1Cc1cc(OC)c(O)c([N+](=O)[O-])c1 (stereo unspecified),4,nt,43*,nt,-1,14
O=C(COC(=O)/C=C/c1cccc(Br)c1)Nc1cccc(S(=O)(=O)NC2=NCCC2)c1,9,-13,4,-1,14,nt
Cc1ccc2[nH]c(C(=O)N3CCCC(Nc4ccc(F)cc4)C3)cc2c1 (stereo unspecified),17,9,51*,-3,36,3
O=C(Nc1nnc(SCCC2OCCO2)s1)C1CC(=O)N(c2ccc(F)cc2)C1 (stereo unspecified),8,-4,12,-2,22,nt
O=C(/C=C/c1c(Cl)nc2ccccn12)N1CCN(c2ccccc2F)CC1,32,10,46*,-2,41,36*
CCNc1c(NS(=O)(=O)c2ccc(Cl)s2)c(=O)oc2ccccc12,-4,-10,-13,-1,-9,nt
O=C(CSc1ccc(Cl)cc1)NC1CCCC1,-13,-15,8,-1,-9,nt
CN(CC1COc2ccccc2O1)C(=S)Nc1ccccc1 (stereo unspecified),21,16,42*,2,35,25
c1ccc2c(c1)nnn1c3ccccc3nc21,-1,nt,38,nt,19,nt
